SW480 rereplic = inducers of DNA re-replication in SW480 colon cancer cells | SW480 DNA re-replication, Hoechst DNA content imaging, 48 h | Potency, µM (series often up to 46.1 µM), inactives show at the top dose re-replication activation, hits mostly activators | hit rate 1.8% among 340,000; note: % of control where 0% means no effect; nearly all actives have a fitted effect of over 55% in size
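Compounds, transferred as 23 nL by pin tool, were incubated with cells for 48 hr; DNA content per nucleus was then quantified by Hoechst staining and fluorescence plate imaging.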
KB-V1 MDR tox = KB-V1 MDR subline cytotoxicity; KB-V1 MDR cells viability, CellTiter-Glo, 72 h; Potency, µM (highest dose often 46.1 µM), hits mostly cytotoxic; hit rate 3.4% among 400,000; AID 1347076; note: % is set by controls: 0 for no effect and ±100 for the full control effect; nearly all actives have a fitted effect of over 60% in size
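qHTS viability screen in drug-selected KB-V1 MDR cells: 72 h compound treatment at 37 degrees C, ATP luminescence end point.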
ELG1 repair inh = inhibitors of ELG1-dependent DNA repair in HEK293T cells. HEK293T ELG1-luciferase reporter, luminescence, 16 h; DNA damage induced by 5-fluorouridine. Potency, µM (series often up to 46.1 µM), for the others: at the top dose activity change, negative = inhibition, actives largely listed as inhibitors. hit rate 2.3% among 330,000; note: % is set by controls: 0 for no effect and ±100 for the full control effect; nearly all actives have a fitted effect of over 55% in size
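5-Fluorouridine DNA damage + compound/DMSO, 2,000 cells/well, 16 h, 37 °C/5% CO2. ONE-Glo, 30 min RT, luminescence. Readout = decrease in reporter signal.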
KB-3-1 cytotox = KB-3-1 parental cell cytotoxicity. KB-3-1 viability, CellTiter-Glo ATP luminescence, 72 h. Potency, µM (top dose mostly 46.1 µM), actives largely listed as cytotoxic. hit rate 1.4% among 400,000. AID 1347075; note: % is set by controls: 0 for no effect and ±100 for the full control effect; nearly all actives have a fitted effect of over 60% in size
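Screening of KB-3-1 cells (DMEM, 10% FBS, phenol-red free) ran from lowest to highest compound concentration; after 72 h at 37 °C viability was read luminescently and curves fitted.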
MCF10A rerep = DNA re-replication induction in MCF 10a cells. hit rate 2.9% among 350,000. MCF 10A DNA re-replication, Hoechst nuclear intensity, 48 h. Potency, µM (series often up to 46.1 µM), without a hit: top-dose activity, positive = re-replication, most hits filed as activators; note: % of control where 0% means no effect; nearly all actives have a fitted effect of over 50% in size
Starred values were filed as active, the others as inactive; i = inactive; ? = inconclusive; · = no result shown. A selection: hits, their analogues and other compounds. The true share with any hit is near 8.2%. Calls come from the whole dose curve; as a rule, active = well fitted curve in the direction sought with a large enough effect; inconclusive = small, poorly fitted or top-dose-only effect, or another doubt; inactive = no such curve, though single readings can be large; an effect the other way counts as inactive or inconclusive. Potency is the fitted concentration of half-maximal effect.

SMILES	SW480 rereplic	KB-V1 MDR tox	ELG1 repair inh	KB-3-1 cytotox	MCF10A rerep
N#C/C(=C\c1ccc(-c2ccccc2[N+](=O)[O-])o1)C(=O)Nc1nc(-c2cccs2)cs1	32.1%	i	20.6µM*	i	?
Cc1ccc(S(=O)(=O)N2[C@H](c3ccc(Cl)cc3)CC(=O)[C@@H]3CN(S(=O)(=O)c4ccccc4C)[C@H](c4ccc(Cl)cc4)C[C@@H]32)cc1	·	i	·	i	·
Cc1ccc(NS(=O)(=O)c2cc([N+](=O)[O-])ccc2NNC(=S)Nc2cc(C)ccc2C)c(C)c1	?	2.91µM*	?	20.6µM*	?
Cc1ccc(C2=Nc3ccccc3N=C(c3ccc(F)cc3)C2)c(O)c1	·	i	·	i	·
O=C(COc1ccc2c(c1)CCC2)N1CCN(c2cccc(C(F)(F)F)c2)CC1	-0.4%	i	1.9%	i	-7.7%
Cc1nc2nc(C)c(CCC(=O)N3CCc4ccccc43)c(C)n2n1	-6.2%	20.6µM*	-1.0%	i	1.9%
COc1ccc(C(=O)CSc2[nH]c(=O)cc(C(F)(F)F)c2C#N)cc1	?	i	20.0%	?	18.4µM*
CC(=O)O[C@@H](C[C@@H](C)C1=C2C[C@H](O)C3[C@@]4(C)CCC(=O)C(C)(C)C4CC[C@]3(C)[C@@]2(C)CC1)[C@H]1OC1(C)C (some centres undefined)	24.0%	i	·	i	?
COc1ccc(NC(=O)Cn2ncc(Cl)c(Cl)c2=O)cc1S(=O)(=O)N1CCOCC1	4.61µM*	i	?	i	4.11µM*
CCOC(=O)c1sc(N)c(C(=O)Nc2ccccc2OC)c1C	16.4µM*	10.3µM*	-19.7%	?	10.3µM*
COC(=O)c1sccc1NC(=O)c1cc2c(s1)CCCC2	19.2%	14.6µM*	?	i	?
C=CCN(CC=C)C(=O)c1ccc(OC2CCN(S(=O)(=O)N(C)C)CC2)cc1	-3.4%	20.6µM*	?	?	-1.7%
CCOc1c(OC)cccc1C1CC(=O)Nc2cc3c(cc21)OCCO3 (centres undefined)	?	i	?	?	?
O=C(Nc1ccc(-c2nc3ccccc3[nH]2)cc1)c1ccco1	0.2%	i	?	i	6.5%
COc1ccccc1N1CCN(C(=O)c2cnn(C(C)(C)C)c2C2CCN(C(=O)OC(C)(C)C)CC2)CC1	·	i	·	i	·
O=C1C=CC(=O)C(C2=C3C(=O)N(CCc4ccccc4)CC(=O)N3CCC2)=C1	?	i	?	i	7.31µM*
O=[N+]([O-])c1ccc(N/N=C/c2cn(-c3ccccc3)nc2-c2ccccc2)cc1	10.3µM*	?	?	i	1.64µM*
Cc1ccc(/C=N/c2sc(Cc3ccccc3)c(C)c2C(N)=O)o1	-441.8%	?	-1.4%	?	?
Cc1cccc(C(=O)Oc2ccccc2/C=N/Nc2ccc([N+](=O)[O-])cc2)c1	13µM*	i	?	?	?
CC1(C)Nc2ccc(O)cc2-c2c1ssc2=S	-5.1%	i	11.6µM*	i	?
COC(=O)C1CCN(C(=O)CSc2nnc(-c3ccccc3)o2)CC1	-7.5%	i	?	i	-4.0%
O=C(N/N=C/c1sc2ccccc2c1O)c1ccccc1	2.59µM*	?	?	i	?
COc1ccc(CCNC(=O)CCN2C(=O)COc3ccc(C)cc32)cc1OC	-3.4%	?	-19.4%	i	-0.2%
COc1ccc(Cn2c(SCc3ccc(C(=O)NC(C)c4ccccc4)cc3)nc3cccnc32)cc1 (centres undefined)	·	i	·	i	·
Cc1ccc(-c2nc(N=Nc3ccc(O)cc3)n[nH]2)cc1	-3.4%	13µM*	?	i	?
SMILES	SW480 rereplic	KB-V1 MDR tox	ELG1 repair inh	KB-3-1 cytotox	MCF10A rerep
CCN(C(=O)COC(=O)c1ccccc1Cc1ccccc1)c1c(N)n(Cc2ccccc2)c(=O)[nH]c1=O	-16.3%	i	·	?	?
CCc1cccc(Nc2c3c(nc4ncnn24)CCC3)c1	0.0%	18.4µM*	4.4%	i	1.3%
O=C(Cn1cc(S(=O)(=O)Cc2ccc(F)cc2)c2ccccc21)NCc1ccccc1Cl	·	i	·	i	·
O=C(O)CCN1C(=O)c2ccc(NC(=O)c3cccs3)cc2C1=O	10.7%	i	4.5%	i	20.6µM*
CCOC(=O)C1=C(CSCc2ccccc2)NC(=O)NC1c1cc(C)ccc1C (centres undefined)	?	9.2µM*	?	i	?
O=C(COc1ccccc1F)N1CCN(S(=O)(=O)/C=C/c2ccccc2)CC1	-87.2%	14.6µM*	-15.0%	i	9.0%
OC(COc1cccc2ccccc12)CN1CCN(c2cccc(Cl)c2)CC1 (centres undefined)	14.1%	i	-4.2%	i	25.9µM*
Cc1cccc(CC2S/C(=N/c3ccccn3)NC2=O)c1 (centres undefined)	-3.0%	i	-15.5%	i	?
CC1=C(C(=O)N2CCCCCC2)CC(CC(=O)NCCCN(C)C)C(=O)N1Cc1ccc(F)cc1 (centres undefined)	·	i	·	i	·
C=C(C)Cc1c(C)c(C#N)c2nc3ccccc3n2c1N1CCCCC1	-6.1%	3.66µM*	-8.9%	i	?
CN(C(=O)Cn1c(=O)n(Cc2ccc(C(=O)NCc3ccc4c(c3)OCO4)cc2)c(=O)c2ccccc21)c1ccccc1	·	i	·	i	·
CCc1nc2ccc(C(=O)N3CCN(S(=O)(=O)CC)CC3)cn2c1N(CC)C(=O)NCCc1ccccc1	·	i	·	i	·
COc1ccc(OC)c(Nc2c3ccccc3nc3ccccc23)c1	20.6µM*	20.6µM*	11.6µM*	11.6µM*	20.6µM*
CC1(C)CC(=O)C=C(N2CCN(C3=CC(=O)CC(C)(C)C3)CC2)C1	·	·	5.4%	·	·
CCCn1c(N)c(N(CCOC)C(=O)CCC2CCCCC2)c(=O)[nH]c1=O	4.1%	i	15.1%	i	-3.9%
CN(c1cccc(Cl)c1)S(=O)(=O)c1cccc(C(=O)NC2=NCCS2)c1	?	20.6µM*	?	23.1µM*	?
COc1ccc(-c2cc(=O)oc3c(C)c(O)ccc23)cc1	-6.9%	i	8.2µM*	i	?
Cc1cc2oc(=O)cc(C)c2c2occ(-c3ccc(Cl)cc3)c12	·	i	·	i	·
CC(C)Oc1ccc(CNC(=O)C2CCCCN2S(=O)(=O)c2ccc(F)cc2)cc1 (centres undefined)	·	i	·	?	·
COc1ccc(O)c(C(=O)c2coc(=N)c(C(=O)Nc3ccc(SC(F)F)cc3)c2)c1	0.3%	23.1µM*	16.4µM*	i	29.3%
Cc1ccc(N(Cc2cc3cc(C)ccc3[nH]c2=O)C(=O)c2cccs2)cc1	0.9%	?	-5.1%	i	-1.5%
CCOc1ccc(Cn2c(=O)sc3ccccc32)cc1OC	-6.4%	11.6µM*	?	?	?
Cc1ccc(Nc2nc(N/N=C/c3c[nH]c4ccccc34)nc(N3CCOCC3)n2)cc1	13µM*	?	16.4µM*	i	?
COc1ccc(S(=O)(=O)N2CCOCC2)cc1NC(=O)COC(=O)c1[nH]c(C)c(C(C)=O)c1C	6.2%	i	?	i	11.9%
O=C(O)c1cccc(-n2sc3ccccc3c2=O)c1	?	i	23.6%	?	?
CN(C)c1nc(OCCNC(=O)COc2ccccc2Cl)nc(N(C)C)n1	-0.8%	1.64µM*	?	i	?
